Measurements reported in PubChem BioAssay AID504854 (Southern Research Specialized Biocontainment Screening …, 2011).
Measured potencies and affinities stand elsewhere. Unmarked numbers belong to inactive results. How the calls were made is not given here.

Assay: Vero cell cytotoxicity, dose response, cytotoxicity control for M. tuberculosis growth inhibitor project, Vero cells, purified and synthesized compounds, set 4 (AID 504854)
Details: series mostly up to 100 µM; viability: at the top concentration

| SMILES | viability [%] |
| --- | --- |
| NC(=O)CSc1nc2ccccc2c(=O)[nH]1 | 98.6 |
| Cc1cc(=O)[nH]c(=S)[nH]1 | 108 |
| Nc1c(C(=O)NC2CCCCC2)nsc1C(=O)OCC(=O)NC1CCCCC1 | 96.5 |
| Cc1[nH]c(=S)[nH]c(=O)c1C | 92.8 |
| CN1CCC(NC(=O)CSc2nc3ccccc3c(=O)[nH]2)CC1 | 94.4 |
| Cc1c[nH]c(=S)[nH]c1=O | 99.7 |
| CCSc1nc(C)c(C)c(=O)[nH]1 | 94.9 |
| O=c1[nH]c(=S)[nH]c2ccccc12 | 94.9 |
| Cc1cccc(/C=C/C(=O)c2ccc([N+](=O)[O-])o2)c1 | 102 |
| Cc1nc(SCC(=O)NCCC(C)C)[nH]c(=O)c1C | 89.4 |
| Cc1nc(SCC(=O)NC2CCCC2)[nH]c(=O)c1C | 106 |
| Cn1c(SCC(=O)NC2CCCCC2)nc2ccccc2c1=O | 95.2 |
| O=C(CSc1nccc(=O)[nH]1)NC1CCCCC1 | 90.6 |
| CCOC1OC(=O)C(Cl)=C1Nc1ccccc1C (stereo not drawn) | 93.3 |
| Cc1cc(=O)[nH]c(SCC(=O)NC2CCCCC2)n1 | 86.1 |
| O=C(CSc1ncccn1)NC1CCCCC1 | 91.7 |
| Cc1nc(SCC(N)=O)[nH]c(=O)c1C | 92 |
| O=C(CSc1nc2ccccc2c(=O)[nH]1)NC1CCCCC1 | 96.3 |
| Cc1cnc(SCC(=O)NC2CCCCC2)[nH]c1=O | 86.8 |
| O=C(CSc1ccccn1)NC1CCCCC1 | 93.5 |
| Cc1nc(SCC(=O)N(C)c2ccccc2)[nH]c(=O)c1C | 97 |
| COc1ccc(NC(=O)CSc2nc3ccccc3c(=O)[nH]2)cc1 | 86.4 |
| CCC(Sc1nc2ccccc2c(=O)[nH]1)C(=O)NC1CCCCC1 (stereo not drawn) | 97.8 |
